According to article PMC4552634, “A New Set of Chemical Starting Points with Plasmodium falciparum Transmission-Blocking Potential for Antimalarial Drug Discovery” (PLoS ONE, 2015):
The whole screen tested about 13,000 compounds, of which about 3,200 (25%) showed an effect of 50% or more. The list shows a part of the results.

These compounds were tested on P. falciparum stage V gametocytes. Conditions: 48 h, 5 µM; inhibitor.
Parameters: BacTiter-Glo ATP luminescence viability of purified stage V gametocytes in 384-well plates, per cent inhibition versus DMSO

SMILES	% Inhibition
O=C(/C=C/c1ccc(Cl)c(Cl)c1)NCCCCCN1CCCC(C(=O)Nc2ccc(F)c(Cl)c2)C1 (stereo not drawn) [TCMDC-136114]	-6.866%
Cc1nc2ccc(NC(=O)c3cc(S(=O)(=O)N(C)C)ccc3Cl)cc2s1 [TCMDC-124375]	38.91%
COc1ccc2nccc([C@@H](O)CN3CCC(NCc4nc5ccccc5[nH]4)CC3)c2c1 [TCMDC-140550]	32.31%
CCCCCCCNC(=O)NCC1CCCN(CCCCCNC(=O)/C=C/c2ccc(Cl)c(Cl)c2)C1 (stereo not drawn) [TCMDC-139518]	11.83%
Nc1c(Cl)cc(C(O)CNCCCCCOCCCc2ccc3ncccc3c2)cc1Cl (stereo not drawn) [TCMDC-132087]	57.03%
O=[N+]([O-])c1cccc(CNCC2CCN(Cc3ccc(O)cc3)CC2)c1 [TCMDC-141212]	5.704%
COc1ccc(-c2ccc(NC(=O)c3cccc(Cl)c3)cc2)cc1CN1CCC(O)CC1 [TCMDC-133334]	46.17%
CCCCCC(C)(C)NC[C@@H](O)[C@H](Cc1ccccc1)NC(=O)c1cc(NCC)cc(N2CCCC2=O)c1 [TCMDC-138912]	10.89%
CC(C)NCc1ccc(-c2ccc(NC(=O)c3cccc(Cl)c3)cc2)cc1 [TCMDC-132592]	87.86%
COc1ccc2nccc([C@@H](O)CN3CCC(NCc4cc5ccc(C#N)cc5[nH]4)CC3)c2c1 [TCMDC-140696]	8.806%
CS(=O)(=O)c1ccc2c(c1)CCN(CCC1CCC(NC(=O)C(=Cc3cccc(C#N)c3)c3ccc(-c4ccccc4)cc3)CC1)CC2 (stereo not drawn) [TCMDC-141427]	78.58%
O=C(Nc1cccnc1)c1cc(C(=O)Nc2cccnc2)cc([N+](=O)[O-])c1 [TCMDC-125067]	-34.07%
Cc1ccccc1CCNC(=O)c1cnc(N2CCN(c3ccncc3)CC2)c(Cl)c1 [TCMDC-134598]	14.18%
CN1CCN(c2ccnc3ccc(NC(=O)Nc4ccc(Br)cc4)cc23)CC1 [TCMDC-139324]	-20.3%
Cc1c2c(nn1-c1ccccc1)C(c1ccccc1)N(c1ccccc1)C2=O (stereo not drawn) [TCMDC-131674]	-2.033%
Cc1cccc2[nH]c(-c3cccc(-c4cccc(NC(=O)Nc5ccccc5)c4)c3)nc12 [TCMDC-133152]	-23.55%
NC(N)=NC(=O)Nc1cc(Br)c(Br)c(Br)c1 [TCMDC-137506]	-8.388%
N#Cc1cccc(Nc2nccc(NCC(O)c3ccc(C(F)(F)F)cc3)n2)c1 (stereo not drawn) [TCMDC-136590]	5.433%
CC[C@H](NC(=O)c1c(CN2CCC(N3CCCCC3)CC2)c(-c2ccccc2)nc2c(Cl)c(O)ccc12)c1ccccc1 [TCMDC-140367]	17.06%
Cc1noc(C)c1-c1ccc(C(=C2CCCCCC2)c2ccc(O)cc2)cc1 [TCMDC-135873]	-11.65%
Cc1cccc2[nH]c(-c3cccc(-c4cccc(NC(=O)Nc5ccsc5)c4)c3)nc12 [TCMDC-133213]	-5.013%

SMILES	% Inhibition
Cc1cccc2nc(-c3ccc(-c4cccc(NC(=O)CN5CCN(C)CC5)c4)s3)[nH]c12 [TCMDC-136988]	20.22%
COc1ccc(Cl)cc1N1CCN(CCCNC(=O)c2ccc(-c3nc4ccncc4[nH]3)c(Br)c2)CC1 [TCMDC-140145]	-23.34%
COc1cc(CCOc2c(C)nc(N)nc2N)cc(OC)c1OC [TCMDC-131360]	-25.98%
Cc1cccc2[nH]c(-c3cccc(-c4cccc(NC(=O)c5cnccc5C(F)(F)F)c4)c3)nc12 [TCMDC-137118]	53.02%
COc1ccc(CC(=O)NC(CCCN2CCC3(CC2)OCc2ccccc23)c2ccc(Cl)c(Cl)c2)cc1 (stereo not drawn) [TCMDC-141898]	-52.62%
CNCCNCc1ccc(-c2ccc(-c3nc4c(C)cccc4[nH]3)cc2)cc1 [TCMDC-132837]	80.14%
O=c1cc(NCCCNC2CCOc3c(Cl)cc(Cl)cc32)[nH]c2ccccc12 (stereo not drawn) [TCMDC-139477]	33.79%
Cc1cccc2nc(-c3cccc(-c4cccc(C(=O)NCCN5CCCC5)c4)c3)[nH]c12 [TCMDC-132323]	21.11%
COc1ccc(Nc2nc(NCc3cccc(NS(C)(=O)=O)c3)cc(-c3ccc(OC)cc3)n2)cc1 [TCMDC-133457]	-11.45%
CN(/N=C/C=C/c1ccc(Cl)cc1)c1nc(NCCc2ccc(O)cc2)nc(N2CCNCC2)n1 [TCMDC-138546]	80.85%
CN1CCC(NCc2cccc(-c3ccc(S(=O)(=O)NCCN4CCCC4)s3)c2)CC1 [TCMDC-132218]	98.17%
Cc1onc(-c2c(Cl)cccc2Cl)c1C(=O)N1CCc2cc3nccc(N4CCN5CCC[C@H]5C4)c3cc21 [TCMDC-140048]	3.329%
CCOCCCNc1ncc(-c2ccsc2)c(-c2nc(C)cs2)n1 [TCMDC-124842]	18.59%
Cc1noc(C)c1-c1cccc(CNCc2cccc(-c3csc(-c4nc5ccccc5[nH]4)c3)c2)c1 [TCMDC-133047]	-19.47%
CCOC(=O)c1ccc(-c2c(C(F)(F)F)noc2-c2cc(CC)c(OC)cc2O)o1 [TCMDC-124150]	2.818%
COc1cccc(CNC(=O)c2cccc(-c3cccc(CN4CCC(N5CCCC5)CC4)c3)n2)c1 [TCMDC-134417]	25.8%
Cc1cc(-c2ccc3c(c2)CCN(CCC2CCC(NC(=O)/C=C/c4ccccc4F)CC2)CC3)on1 (stereo not drawn) [TCMDC-139974]	-78.86%
CCSc1nnc(C2CCCN(CC(=O)Nc3cc(C(F)(F)F)ccc3Cl)C2)n1CC (stereo not drawn) [TCMDC-123540]	7.83%
N#Cc1ccc(NC(=NC2CCCc3ccccc32)Nc2ccc(-c3ccccc3)cc2)c(O)c1 (stereo not drawn) [TCMDC-140207]	-97.78%
OCC1CCN(Cc2ccc(-c3ccc(-c4nc5ccccc5[nH]4)cc3)cc2)CC1 [TCMDC-133927]	-51.35%
O=C1C(c2ccccc2)=C(Nc2cccc([N+](=O)[O-])c2)c2ccccc21 [TCMDC-125484]	25.85%

SMILES	% Inhibition
CCOc1cc(C(C)C)ccc1C1CCN(CCCCNC(=O)c2ccc(NC(=O)c3ccc(Cl)cc3)cc2)CC1 [TCMDC-138385]	20.72%
CC(=O)N1N=C(c2ccc(F)cc2)Sc2c1nc(-c1ccccc1)n2C(C)=O [TCMDC-125192]	62.08%
Fc1ccc(C(OCC2CCCN(Cc3cccc4cccnc34)C2)c2ccc(F)cc2)cc1 (stereo not drawn) [TCMDC-136044]	-14.61%
Clc1ccc(Cn2nc(Br)nc2Br)c(Cl)c1 [TCMDC-125047]	-61.09%
CC(CN(C)C)C(=O)Nc1cccc(-c2ccc(-c3nc4cc(F)ccc4[nH]3)s2)c1 (stereo not drawn) [TCMDC-137114]	-16.25%
COc1cc(OC)cc(-c2nn(-c3ccc([N+](=O)[O-])cc3Cl)c(=S)n2CC2CCCO2)c1 (stereo not drawn) [TCMDC-135129]	88.54%
FC(F)(F)c1ccc2nc(-c3ccc(-c4ccc(CN5CCN(c6ccncc6)CC5)cc4)cc3)[nH]c2c1 [TCMDC-132915]	-1.262%
Cn1c(NC2CCN(CC3CCN(C(=O)/C=C/c4ccc(Cl)c(Cl)c4)CC3)CC2)nc2ccccc21 [TCMDC-140340]	94.55%
COCCN(CCOC)c1ncc(-c2ccsc2)c(-c2nc(C)c(C)s2)n1 [TCMDC-125355]	81.41%
COc1ccc2ncc(F)c(CCN3C4CCC3CC(NCc3cc5c(cn3)OCS5)C4)c2n1 (stereo not drawn) [TCMDC-135637]	24.95%
COc1cc2nc(N(C)C)nc(Nc3ccc4c(cnn4Cc4ccccc4)c3)c2cc1OC [TCMDC-138082]	11.6%
O=c1c2ccccc2[nH]c2cc(Cl)ccc12 [TCMDC-123989]	-7.86%
Cc1ccc(O)cc1Nc1ccnc2ccc(C(C)(C)C)cc12 [TCMDC-138885]	-11.57%
COc1ccc(Nc2nccc(N3CCC(NC(=O)Nc4ccc5c(c4)OCO5)C3)n2)cc1 (stereo not drawn) [TCMDC-133617]	-60.34%
Cc1ccccc1C1CCN(C2CCC(NC(=O)c3ccc(-c4cccs4)s3)CC2)CC1 (stereo not drawn) [TCMDC-134105]	-3.744%
Cc1cc(-c2ccc3occ(CCN)c3c2)cnc1N [TCMDC-138139]	54.74%
Cc1ccccc1OCC(O)CNC1CCC(NCC(O)COc2ccccc2C)CC1 (stereo not drawn) [TCMDC-125142]	150%
CCOc1ccc(Br)cc1/C=C/C(=O)Nc1ccc(C2CCN(C)CC2)cc1 [TCMDC-134194]	61.62%
O=S(=O)(NCCN1CCCC1)c1ccc(-c2ccc(CNC3Cc4ccccc4C3)cc2)cc1F [TCMDC-132237]	105.2%
Cc1ccc(C(=O)Cn2nc(-c3ccc(C)c(S(=O)(=O)N4CCCCC4)c3)ccc2=O)cc1 [TCMDC-124714]	32.41%
O=C(Nc1ccc(Cn2nc(Cl)c(N3CCNCC3)cc2=O)cc1)Nc1ccc(-c2ccccc2)cc1 [TCMDC-141700]	-30.94%
